Screening results deposited in PubChem BioAssay by National Center for Advancing Translational Sciences (NCATS).
D2 ag-1: D2 dopamine receptor (human) agonism | activation, % at 2 µM | P14416 | HEK293 T-REx D2 cells, calcium flux agonist mode | actives 0.53% (n = 340,000);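 active = activation over 3 SD above normal in the single-dose calcium agonist read, cut at about 30% in these data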
Target sequence (P14416 whole entry, looked up): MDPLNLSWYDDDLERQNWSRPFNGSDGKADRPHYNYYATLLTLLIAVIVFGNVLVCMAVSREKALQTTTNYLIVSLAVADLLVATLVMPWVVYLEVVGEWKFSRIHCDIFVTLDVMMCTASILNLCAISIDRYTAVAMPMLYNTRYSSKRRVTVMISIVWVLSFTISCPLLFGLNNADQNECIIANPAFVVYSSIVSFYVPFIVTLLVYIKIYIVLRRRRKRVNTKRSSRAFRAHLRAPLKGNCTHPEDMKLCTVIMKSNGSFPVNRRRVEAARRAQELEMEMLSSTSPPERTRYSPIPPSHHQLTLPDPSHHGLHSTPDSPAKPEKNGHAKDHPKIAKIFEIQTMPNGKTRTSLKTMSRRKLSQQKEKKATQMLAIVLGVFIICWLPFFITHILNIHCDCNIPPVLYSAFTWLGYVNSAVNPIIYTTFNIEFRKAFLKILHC
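Tetracycline-induced HEK293 Trex cells with D2 receptor force-coupled to calcium signaling, plated overnight at 30 C and loaded with no-wash calcium dye. Calcium flux read kinetically for 180 s after compound addition; responses flag agonists.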
D2 PAM-1: positive allosteric modulators of human D2 dopamine receptor | P14416 | HEK293 T-REx D2, calcium flux, EC20 dopamine potentiation | potentiation, % at 10 µM | actives 0.34% (n = 340,000);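 active = potentiation over 3 SD above the plate norm, cut at about 30% in these data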
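Tetracycline-induced Hek293 Trex D2 cells, force-coupled to calcium, loaded with no-wash calcium dye. Compound added with 180 s kinetic read for agonism, then EC20 dopamine and a further 180 s read for potentiation.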
D2 PAM-2: potentiates the human D2 dopamine receptor allosterically. P14416. DiscoveRx D2 beta-arrestin cells, luminescence, 90 min; 100% = 57 uM dopamine signal. potentiation, % (concentration not given with the values). actives 0.23% (n = 360,000); in the data active = potentiation above about 50%; inconclusive = mostly about 30% to 49%
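PathHunter beta-arrestin assay in DiscoveRx D2 cells. Compounds were added with an EC20 of dopamine (50 nM final) for 90 min at 37 deg C. Luminescence was read 1 h after detection reagent, with 57 uM dopamine as the EC100 control.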
D2 ag-2: human D2 receptor agonism in beta-arrestin assay. P14416. DiscoveRx PathHunter D2 beta-arrestin, luminescence, 90 min; 100% = 57 uM dopamine signal. AID 624465. activation, % (no concentration beside the values). actives 0.084% (n = 360,000); in the data active = activation above about 40%; inconclusive = between about 15% and that limit
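Agonist mode: compounds alone added to overnight-plated D2 PathHunter cells for 90 min at 37 C, with 57 uM final dopamine (EC100) defining full response. Beta-arrestin recruitment detected by chemiluminescent reagent, read after 1 h at ambient temperature.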
D2 antagonist: D2 dopamine receptor (human) antagonism | HEK293 TREx D2 cells, calcium flux, dopamine EC80 | inhibition, % at 10 µM | actives 2% (n = 340,000) | AID 485344; in the data active = inhibition above about 30%; inactive = below that, where a call was filed
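HEK293 T-REx D2 cells, tet-induced, calcium dye no-wash. Cpd pintool add, 180 s kinetic, then EC80 DA, 180 s kinetic. Ca flux read.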
Numbers stand for hits; ! = not active in a repeat. This is a sample that favours compounds with a hit; in the whole collection about 2.4% have one here.

How did COc1cccc(CN2C(=O)c3ccccc3Sc3ccc(C(=O)NCc4ccccc4)cc32)c1 do in these assays?
D2 ag-1: inactive; D2 PAM-1: inactive

Results for O=[N+]([O-])c1cc(-c2nc(-c3ccncc3)no2)ccc1Cl ?
D2 ag-1: inactive; D2 PAM-1: inactive; D2 PAM-2: inactive; D2 ag-2: inactive; D2 antagonist: inactive

What do the screens show for `CC(C)(C)c1ccc(-c2cn(-c3ccc(Br)cc3)c3[n+]2CCCS3)cc1`?
D2 ag-1: inactive; D2 PAM-1: inactive; D2 PAM-2: inactive; D2 ag-2: inactive; D2 antagonist: 42

What do the screens show for `CN1c2ccccc2C(C)(C)C12C=Nc1c(ccc3ccccc13)O2` (configuration not stated)?
D2 ag-1: inactive; D2 PAM-1: inactive; D2 PAM-2: 87; D2 ag-2: inconclusive; D2 antagonist: 34

What do the screens show for `O=C(CN1C(=O)c2cccnc2Oc2ccc(Cl)cc21)Nc1cccc(C(F)(F)F)c1`?
D2 ag-1: inactive; D2 PAM-1: inactive

Results for O=C(COC(=O)c1ccc([N+](=O)[O-])o1)c1ccccc1 ?
D2 ag-1: inactive; D2 PAM-1: inactive; D2 PAM-2: 65.5; D2 ag-2: inactive; D2 antagonist: inactive

What do the screens show for `Cc1nn(Cc2ccc(Cl)cc2)c(C)c1NC(=O)c1cc(-c2ccco2)on1`?
D2 ag-1: inactive; D2 PAM-1: inactive; D2 PAM-2: inactive; D2 ag-2: inactive; D2 antagonist: inactive

Results for Cc1ccccc1NC(=O)c1c(O)c2cccc3c2n(c1=O)CCC3 ?
D2 ag-1: inactive; D2 PAM-1: inactive; D2 antagonist: 47

How did CC(NC(=O)c1ccccc1Cl)C(=O)Nc1ccc2c(c1)OCO2 (configuration not stated) do in these assays?
D2 ag-1: inactive; D2 PAM-1: inactive; D2 PAM-2: inactive; D2 ag-2: inactive; D2 antagonist: 73

How did C=CCN1C(c2ccc(OCC)cc2)=CS/C1=C(\C#N)c1nnc2n1CCCCC2 do in these assays?
D2 ag-1: inactive; D2 PAM-1: 45; D2 PAM-2: inactive; D2 ag-2: inactive; D2 antagonist: inactive

How did COc1ccc(NC(=O)CCc2nnc3ccc(N4CCC(C)CC4)nn23)cc1 do in these assays?
D2 ag-1: inactive; D2 PAM-1: inactive; D2 PAM-2: inactive; D2 ag-2: inactive; D2 antagonist: inactive

What do the screens show for `CC(=O)c1cccc(-c2ccnc3c2CC(C(=O)Nc2cccc(Oc4ccccc4)c2)O3)c1` (configuration not stated)?
D2 PAM-2: inactive; D2 ag-2: inactive

What do the screens show for `CCS(=O)(=O)c1ncc(N(Cc2ccco2)Cc2sccc2C)c(C(=O)Nc2ccc(C)cc2C)n1`?
D2 ag-1: inactive; D2 PAM-1: inactive

How did COC(=O)c1c(NC2=NS(=O)(=O)c3ccccc32)sc2c1CCC(C(C)(C)C)C2 (configuration not stated) do in these assays?
D2 PAM-2: inactive; D2 ag-2: inactive

Results for Cc1ccc(-c2noc(CCC(=O)NCCCN3CCN(c4ccc(F)cc4)CC3)n2)cc1 ?
D2 ag-1: inactive; D2 PAM-1: inactive; D2 PAM-2: inactive; D2 ag-2: inactive; D2 antagonist: 61

Results for COc1ccc(NC(=O)c2cc(S(=O)(=O)N3CCCC3)cn2C)cc1Cl ?
D2 ag-1: inactive; D2 PAM-1: inactive; D2 PAM-2: inactive; D2 ag-2: inactive; D2 antagonist: 38.0

Results for O=[N+]([O-])c1cc(-c2nc(-c3ccncc3)no2)cc([N+](=O)[O-])c1 ?
D2 ag-1: inactive; D2 PAM-1: inactive; D2 PAM-2: 95.4; D2 ag-2: inconclusive; D2 antagonist: inactive

Results for Cc1ccc(C(=O)Nc2cccc3[nH]c(C(F)(F)F)nc23)cc1 ?
D2 ag-1: inactive; D2 PAM-1: inactive; D2 PAM-2: inactive; D2 ag-2: inactive; D2 antagonist: 34

Results for COc1cc(C(=O)OC(C)CN2CCOCC2)cc(OC)c1OC (configuration not stated) ?
D2 ag-1: inactive; D2 PAM-1: inactive; D2 PAM-2: inactive; D2 ag-2: inactive; D2 antagonist: 40.0!

What do the screens show for `CN(C)S(=O)(=O)c1ccc(Cl)c(NC(=O)C2CCN(S(=O)(=O)c3cccs3)CC2)c1`?
D2 ag-1: inactive; D2 PAM-1: inactive; D2 PAM-2: inactive; D2 ag-2: inactive; D2 antagonist: 31

Results for Nc1nnnn1/N=C/c1cccc(OCc2ccccc2Cl)c1 ?
D2 ag-1: inactive; D2 PAM-1: inactive; D2 PAM-2: inactive; D2 ag-2: inactive; D2 antagonist: 31

What do the screens show for `CCOc1ccc(N(CC(=O)NCCc2ccc(Cl)cc2)S(=O)(=O)c2c(C)[nH]c(=O)[nH]c2=O)cc1`?
D2 ag-1: inactive; D2 PAM-1: 32; D2 PAM-2: inactive; D2 ag-2: inactive; D2 antagonist: inactive

Results for COc1ccc(NC(=O)C2CCN(S(=O)(=O)c3c(C)noc3/C=C/c3ccco3)CC2)cc1 ?
D2 ag-1: inactive; D2 PAM-1: inactive

Results for COc1ccc(-c2ccc(=O)n(CC(=O)NCCc3ccccc3)n2)cc1 ?
D2 ag-1: inactive; D2 PAM-1: inactive

How did c1ccc(-c2ncnc3nc4n(c23)CCC4)cc1 do in these assays?
D2 ag-1: inactive; D2 PAM-1: inactive; D2 PAM-2: inactive; D2 ag-2: inactive; D2 antagonist: 33.7

Results for COc1ccccc1CCNS(=O)(=O)c1cn(C)c(=O)n(C)c1=O ?
D2 ag-1: inactive; D2 PAM-1: inactive; D2 PAM-2: inactive; D2 ag-2: inactive; D2 antagonist: inactive

Results for CCOc1cc(C=O)ccc1OCCSc1ccc(C)cc1 ?
D2 ag-1: inactive; D2 PAM-1: inactive; D2 PAM-2: inactive; D2 ag-2: inactive; D2 antagonist: 40

Results for COc1ccc(C(C(=O)NC2CCCC2)N(C(=O)c2ccoc2C)c2ccc(C)cc2)cc1 (configuration not stated) ?
D2 ag-1: inactive; D2 PAM-1: inactive; D2 PAM-2: inactive; D2 ag-2: inactive; D2 antagonist: 50.1

What do the screens show for `COc1ccc2c(C(=O)c3ccc(C)cc3)n(CCCC(N)=O)[n+]([O-])c2c1`?
D2 ag-1: inactive; D2 PAM-1: inactive; D2 PAM-2: inactive; D2 ag-2: inactive; D2 antagonist: inactive

How did COc1ccccc1-n1c(SCC(=O)NCC2CCCO2)nc2c([nH]c3ccccc32)c1=O (configuration not stated) do in these assays?
D2 ag-1: inactive; D2 PAM-1: inactive; D2 PAM-2: inactive; D2 ag-2: inactive; D2 antagonist: inactive
